This is part of a sample that, as a whole, favours compounds with a hit. Of some 79,000 tested, about 15% had one in any assay. Values without a mark were called inactive. Active and inactive are the calls of the source. No stated cut-off is given here; in the data, active means growth inhibition above about 70%; inactive means the rest. Where a SMILES comes first, the peptide text is derived from it. [ ]: non-standard residue; d: D form. The star is where a group is joined. ξ: configuration not given here. ξPhe(4-NO2) = NC(Cc1ccc([N+](=O)[O-])cc1)C(=O)O; Boc = CC(C)(C)OC(=O)*; OBn = c1ccc(CO*)cc1
Key:
[1] = NCI Yeast Anticancer Drug Screen. Data for the rad50 strain (AID 155);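 further: 0% = growth of vehicle-only cultures of the same strain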; settings: S. cerevisiae rad50 strain growth inhibition; at 50.0 µM; active compounds read high
Summary of the method: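 Vehicle-treated cultures provide the reference for the growth inhibition reported for compound-exposed, repair-deficient yeast.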

[2] = NCI Yeast Anticancer Drug Screen. Data for the mec2-1 strain (AID 157); settings: S. cerevisiae mec2-1 strain, at 50.0 µM, active compounds read high
Summary of the method: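 Growth inhibition is read against vehicle-treated controls after compound exposure of the mec2-1 yeast strain, which is defective in DNA damage repair or cell cycle control.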

[3] = NCI Yeast Anticancer Drug Screen. Data for the sgs1 mgt1 strain (AID 161);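 further: 0% = growth of cultures given vehicle only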; settings: S. cerevisiae sgs1 mgt1 strain, at 50.0 µM, active compounds read high
Summary of the method: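 Percent growth inhibition was derived by comparing compound-exposed mutant yeast with vehicle-exposed cultures. The strain carries alterations in DNA damage repair.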

[4] = NCI Yeast Anticancer Drug Screen. Data for the cln2 rad14 strain (AID 165);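 further: 0% = growth equal to vehicle treated cultures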; settings: S. cerevisiae cln2 rad14 strain, at 50.0 µM, active compounds read high
Summary of the method: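 Growth inhibition, relative to vehicle-treated controls, is the read-out. The test organism is a yeast strain with defined genetic alterations, cln2 rad14.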

[5] = NCI Yeast Anticancer Drug Screen. Data for the bub3 strain (AID 167); settings: S. cerevisiae bub3 mutant strain, at 50.0 µM, active compounds read high
Summary of the method: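 Mutant yeast screening strain plus compound; vehicle-treated cultures serve as the 0% inhibition reference.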

[6] = NCI Yeast Anticancer Drug Screen. Data for the mlh1 rad18 strain (AID 175); settings: S. cerevisiae mlh1 rad18 strain growth inhibition; at 50.0 µM; active compounds read high
Summary of the method: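 Cells of a genetically altered yeast strain, deficient in DNA damage repair, were treated with compound. Their growth was then compared with that of vehicle-treated cultures to give inhibition.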

Row | Structure (SMILES) | growth inhibition [1] | growth inhibition [2] | growth inhibition [3] | growth inhibition [4] | growth inhibition [5] | growth inhibition [6]
1 | O=c1[nH]cnc2c1ncn2CCCCO | -0.15% | -5.25% | 1.6% | 2.7% | -0.05% | 10.4%
2 | COc1ccc(-c2cc(=O)c3ccc(O)cc3o2)c(OC)c1OC | -4.7% | -10.4% | -8.35% | 6.65% | -2.65% | -1.75%
3 | COc1ccc2c(c1)c(CO)c(CO)c[n+]2[O-] | 11.7% | 3.1% | 16% | 2.75% | 11.8% | 6.15%
4 | O=C1/C(=C\c2ccc(O)cc2)CCC/C1=C/c1ccc(Cl)c(Cl)c1 | -0.5% | 27.4% | 7.15% | 35.5% | -4.85% | 24.6%
5 | O=S(=O)(NCCNS(=O)(=O)c1ccccc1)c1ccccc1 | -10.4% | -13.8% | 10.5% | -44.5% | 1.55% | 4%
6 | O=C(O)C(=Cc1ccnc2ccccc12)C(=O)O | 7.75% | -13.7% | -35.8% | 15.7% | -52.2% | 3.5%
7 | Cn1cc(-c2ccccc2)cc1-c1ccccc1 | -11.4% | 6.6% | -4.5% | 4.9% | -14.9% | 9.75%
8 | CN1Cc2ccccc2[C@H]2C(c3ccccc3)=NN(c3ccccc3)[C@H]21 | 39.6% | 26.9% | 59.2% | 9.6% | 41.2% | 37.2%
9 | Cn1c(=O)c2c(nc(C[N+]3([O-])CCOCC3)n2C)n(C)c1=O | -4.75% | -34.9% | -27.9% | 8.35% | -11.5% | -27.9%
10 | Cc1cc(C)nc(NS(=O)(=O)c2ccc(NC(=O)c3ccncc3)cc2)n1 | -7.75% | -17.1% | 3.05% | 9.55% | -8.25% | -17.1%
11 | Nc1ccc([N+](=O)[O-])cc1C(=O)Oc1ccccn1 | 9.15% | 5% | 8.5% | 10.8% | -3.6% | 19%
12 | O=C(NCCCCCCNC(=O)NCc1ccco1)NCc1ccco1 | -22.7% | -28.2% | -28.1% | -15.7% | 0.05% | -19.9%
13 | Clc1ccc(-c2oc(-c3ccc(Cl)cc3)c3ccccc23)cc1 | -3.85% | -13.2% | 4.75% | -78.2% | -15.5% | -23.6%
14 | CCN(CC)CCOC(=O)COc1ccc(Cc2ccccc2)cc1 | 14.7% | 3.55% | 14.3% | 15.6% | -9.4% | 11.3%
15 | CC(C)(C)OC(=O)NC(Cc1ccc([N+](=O)[O-])cc1)C(=O)NCC(=O)OCc1ccccc1 (stereo unspecified) (Boc-[ξPhe(4-NO2)]-Gly-OBn) | -17.4% | 8.45% | 7.05% | 32.5% | -5.5% | -9%
16 | c1ccc(-n2nc3ccc4nonc4c3n2)cc1 | -17.9% | -20.8% | -10.5% | 7.4% | -0.05% | -1.55%
17 | C[N+](C)(N)Cc1csc(-c2ccc(Cl)cc2)n1 | -31.3% | -39.3% | -12.7% | -8.1% | -24.6% | -10.5%
18 | NC(=O)C1CCc2ccccc2C1 (stereo unspecified) | 0.7% | -15.1% | 2.6% | 3% | -5.15% | -9.45%
19 | NC(CC1C=CCCC1)C(=O)O (stereo unspecified) | -26.4% | -16.1% | 1.85% | -52.3% | 7.1% | -4.3%
20 | CN(C)C(=NN)N(C)C | 0.5% | -2.3% | 1.55% | -34% | 3.6% | -3.9%
21 | CC1=CC(O)C(Br)C(C)(C)C12CCC(C)(Cl)C(Br)C2 (stereo unspecified) | 90.1% (active) | 91% (active) | 89.8% (active) | 81.8% (active) | 89.9% (active) | 89.3% (active)

Row | Structure (SMILES) | growth inhibition [1] | growth inhibition [2] | growth inhibition [3] | growth inhibition [4] | growth inhibition [5] | growth inhibition [6]
22 | CCOC(=O)[C@]1(Br)CC[C@]1(Br)C(=O)OCC | 16.2% | -12.7% | -4.95% | 10% | -29.1% | -62.8%
23 | CCCCCCCCCC(=O)N/N=C/c1ccco1 | 51.7% | 59.6% | 63% | 44.9% | 69.4% | 78% (active)
24 | CCC(C)[N+](=O)[O-] (stereo unspecified) | 3.6% | -5.1% | -5.55% | -2.15% | 0.75% | 3.1%
25 | NC(=S)c1ccccc1N=Cc1cccs1 | 26.8% | 16.1% | 14.2% | -7.7% | 53.6% | 41.5%
26 | Cc1ccc2c3nc4ccccc4c-3csc2c1 | 99.2% (active) | 99.4% (active) | 99.4% (active) | 99% (active) | 99.2% (active) | 99.3% (active)
27 | NNS(=O)(=O)c1ccc(Oc2ccc(S(=O)(=O)NN)cc2)cc1 | 10.8% | 10.1% | 24.6% | -4.9% | 14.9% | 30.9%
28 | NC(=S)N/N=C/c1ccncc1 | -25.8% | -10.6% | -17.6% | -25.9% | 9.35% | -52.9%
29 | COc1ccc(N2C(=O)C3c4[nH]c5ccccc5c4C4CC(C)CC(C)C4C3C2=O)cc1 (stereo unspecified) | 53% | 0.65% | 8.85% | -25.2% | 41% | 14.7%
30 | CCOC(=O)CS(=O)(=O)CS(=O)(=O)CC(=O)OCC | 10% | 8.35% | 7.85% | 5.55% | 9.95% | 7.25%
31 | CCOC(=O)C(C#N)CCC(C)=O (stereo unspecified) | -12.3% | -11.1% | 17.4% | -24.4% | -7.8% | -28.6%
32 | COc1ccc(Cc2c3cc(OC)c(OC)cc3cc[n+]2C)cc1 | -0.05% | -28.4% | -17.9% | -2.45% | -10.8% | -6.15%
33 | C=CCNc1nc2c(s1)CCc1cc(OC)c(OC)cc1-2 | 30.1% | 10.6% | 12% | 29.4% | 15.2% | 61.6%
34 | CCCCCCCCCCCCCCCCOc1ccc(OC)cc1C(=O)NNC(=S)SC | 14.7% | -0.1% | 24.6% | 8.55% | 34% | 21.2%
35 | Clc1ccc(-c2c3nc(c(-c4ccc(Cl)cc4)c4ccc([nH]4)c(-c4ccc(Cl)cc4)c4nc(c(-c5ccc(Cl)cc5)c5ccc2[nH]5)C=C4)C=C3)cc1 | -30.6% | -17.9% | -12.4% | 15.8% | -14.3% | -18.9%
36 | O=C1C2=C(OCO2)C(=O)C2=C1OCO2 | 2.65% | 20.8% | 21.1% | 3.7% | 9.95% | 3.2%
37 | Cc1ccc(-c2n[nH]c(=O)n2N2C(=O)C=CC2=O)cc1 | -9.05% | -20.6% | -26.3% | -1.2% | -15.4% | -59.9%
38 | ClCCCCCCCCCCl | 28.6% | -17.4% | -12.7% | -9% | -13.2% | 2.15%
39 | O=C(O)CCc1nc2c(n1Cc1ccccc1)C(=O)c1ccccc1C2=O | 28.4% | 21.3% | 43.3% | 44.7% | 41.1% | 13%
40 | CC[N+](C)(C)CCOP(=O)(c1ccccc1)c1ccccc1 | 2.4% | 6.35% | -15.1% | 4.6% | -2.2% | 9.5%
41 | CC(C)CSc1nc2ccc(N=Cc3ccccc3O)cc2s1 | -29.4% | -5.5% | -11.3% | -13% | 8.75% | -17.3%

Reference: PubChem BioAssay (NCI)
